Records with an inconclusive call do not appear. The source made the active and inactive calls. Calls follow the shape of the dose curve; as a rule, active = well fitted inhibition curve with a large enough effect; inconclusive = small, poorly fitted or top-dose-only effect; inactive = no such curve, though single readings can be large or run the other way.
Experiment: qHTS Screen of the MIPE 4.0 Collection Against Ewings Sarcoma (RDES) (AID 1259252); also: nearly all actives have a fitted effect of over 35% in size
Settings: RD-ES Ewing sarcoma viability, CellTiter-Glo, 48 h; series mostly up to 45.8 µM
Description: There is a large unmet medical need for treatments for Ewing sarcoma, a pediatric sarcoma. We sought to identify compounds that inhibited Ewing sarcoma cells in vitro with the goal to then test promising drugs in two drug combinations in vitro to look for synergistic drug combinations. Promising combinations would then proceed to additional validation, including in vivo testing.
Using the NCATS developed oncology compound library called the Mechanism of Interrogation Plate (MIPE), four Ewing sarcoma cell lines were evaluated (TC32, TC71, RDES, EW8). Compounds, in a 12-point titration series, were incubated with cells for 48 hours and the read out was cell viability (CellTiter-Glo from Promega). These initial experiments were used to select appropriate concentrations of each single agent for subsequent two-drug matrix combinations such that the concentrations in the matrices would span both activity and non-activity.
Cells, in the log phase of growth, were seeded in 5 uL of RPMI plus 5% FBS, […] L-glutamine, 100 U/ml penicillin and 100 ug/ml streptomycin into 1536-well solid-bottom white tissue culture treated Greiner Bio One Plates (789173-F) using a MultiDrop Combi (Thermofisher Scientific) dispenser and a small sterile cassette. One column was media alone to be used as a :"no cells" control. The plates were then covered with sterilized stainless steel gasketed lids from Kalypsys. After allowing cells to attach for 4 hours, 23 nL of test compound or control (negative control DMSO and positive control 9.2 uM Bortezomib-final) were added from a 1536-well polypropylene compound source plate to each well using a 1536 head pin tool from Kalypsys. Cells were then incubated for 48 hours at 37C, 95% relative humidity and 5% CO2. After 48 hours, plates were removed from the incubator and 3 uL of CellTiter-Glo (Promega) was added using an Aurora Flying Reagent Dispenser Bioraptor. Plates were incubated at room temperature for 10 minutes prior to reading the luminescence on the Viewlux (PerkinElmer). The relative luciferase units are used to calculate the percent activity using the activity of DMSO in the cells and no cells columns for normalization of no inhibition and full inhibition respectively.
Potency is read from the fitted curve at half-maximal effect.

| SMILES | Potency |
| --- | --- |
| CC[C@@]1(O)C(=O)OCc2c1cc1n(c2=O)Cc2cc3cc(O)ccc3nc2-1 | 0.0132 µM (active) |
| COc1ccc(-n2nc(C(N)=O)c3c2C(=O)N(c2ccc(N4CCCCC4=O)cc2)CC3)cc1 | inactive |
| c1nc2nc(Nc3ccc(N4CCOCC4)cc3)nc(NC3CCCCC3)c2[nH]1 | 14.8 µM (active) |
| COc1cc(Nc2ncc(F)c(Nc3ccc4c(n3)N(COP(=O)(O)O)C(=O)C(C)(C)O4)n2)cc(OC)c1OC | 11.8 µM (active) |
| O=c1c2ccccc2nc2n1CCc1c-2[nH]c2ccccc12 | inactive |
| C=CC(=O)Nc1cc2c(Nc3ccc(F)c(Cl)c3)ncnc2cc1C#CC(C)(C)N1CCN(C)CC1 | 1.87 µM (active) |
| CCCNC(=O)Nc1ccc(Oc2ncnc3cc(OC)c(OC)cc23)cc1Cl | inactive |
| c1cc(-c2cnn3cc(-c4ccc(OCCN5CCCCC5)cc4)cnc23)ccn1 | 20.9 µM (active) |
| CCN(CC)CCCCNc1ncc2cc(-c3cc(OC)cc(OC)c3)c(NC(=O)NC(C)(C)C)nc2n1 | 20.9 µM (active) |
| CCOc1cc2ncc(C#N)c(Nc3ccc(F)c(Cl)c3)c2cc1NC(=O)C=CCN(C)C | 0.105 µM (active) |
| CCCCCCCCCC(=O)N[C@@H](Cc1c[nH]c2ccccc12)C(=O)N[C@H](CC(N)=O)C(=O)N[C@@H](CC(=O)O)C(=O)N[C@@H]1C(=O)NCC(=O)N[C@@H](CCCN)C(=O)N[C@@H](CC(=O)O)C(=O)N[C@H](C)C(=O)N[C@@H](CC(=O)O)C(=O)NCC(=O)N[C@H](CO)C(=O)N[C@@H]([C@@H](C)CC(=O)O)C(=O)N[C@@H](CC(=O)c2ccccc2N)C(=O)O[C@@H]1C | inactive |
| CC[C@@H]1C(=O)N(C)c2cnc(Nc3ccc(C(=O)NC4CCN(C)CC4)cc3OC)nc2N1C1CCCC1 | 0.0662 µM (active) |
| Cc1[nH]nc2ccc(-c3cncc(OC[C@@H](N)Cc4ccccc4)c3)cc12 | 2.09 µM (active) |
| CC(O)C1C(=O)N2C(C(=O)O)=C(SC3CNC(C(=O)N(C)C)C3)C(C)C12 (stereo not given) | inactive |
| CC(C)c1cc(-c2n[nH]c(=O)n2-c2ccc3c(ccn3C)c2)c(O)cc1O | 0.105 µM (active) |
| C[C@@H]1CN(CC(=O)Nc2ccc3c(c2)Cc2cccc(-c4cc(=O)cc(N5CCOCC5)o4)c2S3)C[C@H](C)O1 | 23.5 µM (active) |
| CC1(C)CCC(c2ccc(Cl)cc2)=C(CN2CCN(c3ccc(C(=O)NS(=O)(=O)c4ccc(N[C@H](CCN5CCOCC5)CSc5ccccc5)c(S(=O)(=O)C(F)(F)F)c4)cc3)CC2)C1 | 26.4 µM (active) |
| COc1cc(C(=O)NS(=O)(=O)c2ccccc2C)ccc1Cc1cn(C)c2ccc(NC(=O)OC3CCCC3)cc12 | 23.5 µM (active) |
| C1=CCOCc2cc(ccc2OCCN2CCCC2)Nc2nccc(n2)-c2cccc(c2)OCC1 | 5.9 µM (active) |
| O=C(C=Cc1cccnc1)NCCCCC1CCN(C(=O)c2ccccc2)CC1 | 0.0042 µM (active) |

| SMILES | Potency |
| --- | --- |
| NC(=O)Nc1cc(-c2cccc(F)c2)sc1C(=O)N[C@H]1CCCNC1 | 0.935 µM (active) |
| CN(C)CC(C)(C)CNc1nn2c(-c3ccccc3)nnc2cc1C1CCC1 | 0.418 µM (active) |
| CC1(C)CC(=O)c2c(C(F)(F)F)nn(-c3ccc(C(N)=O)c(NC4CCC(OC(=O)CN)CC4)c3)c2C1 (stereo not given) | 0.166 µM (active) |
| CCN1CCN(Cc2ccc(-c3cc4c(N[C@H](C)c5ccccc5)ncnc4[nH]3)cc2)CC1 | inactive |
| CN1CCC(CNc2ccc3ncc(-c4cccc(OC(F)(F)F)c4)n3n2)CC1 | 16.6 µM (active) |
| Nc1ccc(C(=O)c2cc3c(ccc4ccccc43)[nH]2)cc1 | 2.64 µM (active) |
| CS(=O)(=O)N1CCN(Cc2cc3nc(-c4cccc5[nH]ncc45)nc(N4CCOCC4)c3s2)CC1 | 1.18 µM (active) |
| Cc1cn2c(-c3cn[nH]c3)cnc2c(Nc2ccc(C(=O)N3CCNCC3)cc2F)n1 | 16.6 µM (active) |
| CC(=O)SC[C@@H](C)C(=O)N1CCC[C@H]1C(=O)N[C@@H](Cc1ccccc1)C(=O)O | inactive |
| O=C(Nc1cn[nH]c1-c1nc2ccc(CN3CCOCC3)cc2[nH]1)NC1CC1 | 3.72 µM (active) |
| C=C1C(=CC=C2CCC[C@]3(C)[C@@H]([C@H](C)C=C[C@H](C)C(C)C)CC[C@@H]23)C[C@@H](O)C[C@@H]1O | 0.332 µM (active) |
| CC(C)c1cc(C(=O)N2Cc3ccc(CN4CCN(C)CC4)cc3C2)c(O)cc1O | 0.469 µM (active) |
| CCCCCN(CCC12CC3CC(CC(C3)C1)C2)C(=O)NCCCc1ccncc1 | 16.6 µM (active) |
| OCc1ccc(-c2ccc(-c3ccc(CO)s3)o2)s1 | 0.0526 µM (active) |
| Fc1cc(-c2cccc3ncc(-c4cnn(C5CCNCC5)c4)nc23)cc(F)c1CN1CCOCC1 | 20.9 µM (active) |
| Cc1cc(CN2CCN(c3c(Br)cnc4nc(-c5ccc(N6CCN(C)CC6)cc5)[nH]c34)CC2)no1 | 14.8 µM (active) |
| C=C1C(=CC=C2CCCC3(C)[C@@H]([C@H](C)C=CC=CC(O)(CC)CC)CC[C@@H]23)C[C@@H](O)C[C@@H]1O (stereo not given in full) | 18.7 µM (active) |
| CCOC(=O)C1=C(C)NC2=C(C(=O)CC(C)(C)C2)C1c1ccc(-c2ccccc2)cc1 (stereo not given) | 26.4 µM (active) |
| Cc1cc(Nc2nc(N[C@@H](C)c3ccc(F)cc3)c(C#N)cc2F)n[nH]1 | 1.66 µM (active) |
| Cn1cncc1[C@@](N)(c1ccc(Cl)cc1)c1ccc2c(c1)c(-c1cccc(Cl)c1)cc(=O)n2C | 7.43 µM (active) |
